# From PMC4336329 (PLoS ONE, 2015)
# Screen size: about 310,000 compounds; about 14,000 (4.5%) showed an effect of 50% or more. Effects have a minus sign here. Only a selection was taken, and strong results are over-represented in it overall.
# Target: human ether-à-go-go-related gene (hERG) potassium channel (human, UniProt Q12809)
# Test: primary screen, population patch clamp on CHO cells stably expressing hERG; higher = less effect of the substance
# 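Further: peak tail current of the secondary pulse compared with the same well before compound.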
# human ether-à-go-go-related gene (hERG) potassium channel, sequence (Q12809 whole entry, looked up): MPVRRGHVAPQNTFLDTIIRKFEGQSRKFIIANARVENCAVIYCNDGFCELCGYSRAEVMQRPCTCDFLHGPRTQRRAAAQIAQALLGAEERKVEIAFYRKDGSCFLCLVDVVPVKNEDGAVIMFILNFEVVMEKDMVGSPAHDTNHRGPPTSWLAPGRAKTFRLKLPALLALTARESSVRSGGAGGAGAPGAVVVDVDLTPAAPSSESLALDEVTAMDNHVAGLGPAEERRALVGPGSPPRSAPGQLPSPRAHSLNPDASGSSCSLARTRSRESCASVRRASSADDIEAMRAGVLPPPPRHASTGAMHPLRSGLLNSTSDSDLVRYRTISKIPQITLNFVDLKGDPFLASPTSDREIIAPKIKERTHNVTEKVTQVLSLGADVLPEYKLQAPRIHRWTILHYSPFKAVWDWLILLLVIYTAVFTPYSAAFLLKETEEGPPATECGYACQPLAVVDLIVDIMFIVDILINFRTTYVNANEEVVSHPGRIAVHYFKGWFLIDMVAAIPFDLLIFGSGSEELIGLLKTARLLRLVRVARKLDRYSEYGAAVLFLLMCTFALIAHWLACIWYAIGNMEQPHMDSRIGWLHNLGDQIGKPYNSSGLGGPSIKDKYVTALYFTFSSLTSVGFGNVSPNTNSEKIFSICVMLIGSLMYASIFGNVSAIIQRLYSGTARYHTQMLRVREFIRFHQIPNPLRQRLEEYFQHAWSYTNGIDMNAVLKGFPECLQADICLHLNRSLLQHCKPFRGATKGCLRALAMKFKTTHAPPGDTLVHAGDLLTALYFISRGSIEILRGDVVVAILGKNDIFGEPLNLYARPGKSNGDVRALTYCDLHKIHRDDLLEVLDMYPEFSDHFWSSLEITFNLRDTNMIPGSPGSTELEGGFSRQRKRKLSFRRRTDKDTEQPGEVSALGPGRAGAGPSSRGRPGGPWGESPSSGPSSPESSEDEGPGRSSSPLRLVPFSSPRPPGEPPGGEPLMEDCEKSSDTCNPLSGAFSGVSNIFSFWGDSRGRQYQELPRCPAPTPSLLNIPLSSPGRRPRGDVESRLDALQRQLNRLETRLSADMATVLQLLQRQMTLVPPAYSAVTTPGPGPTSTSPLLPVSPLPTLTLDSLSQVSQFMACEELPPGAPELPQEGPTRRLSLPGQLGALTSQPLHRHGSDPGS
row,SMILES,"hERG current change (%, negative = inhibition) at 10uM [%]"
1,Cc1cc(S(=O)(=O)NCc2cccnc2)ccc1F,-3.24
2,COc1cccc(C(=O)NC(C)c2cccc3ccccc23)c1OC (stereo not drawn),-10.4
3,CCN(CC)Cc1c(C(=O)N/N=C/c2ccncc2)nnn1-c1nonc1N,-55.9
4,O=C(NCCCOc1cccc(CN2CCCCC2)c1)c1ccc(Cl)c(Cl)c1.O=C(O)C(=O)O,-60.8
5,CC(C)CCN1CCN(C2CCN(c3ccc4c(c3)OCO4)CC2)CC1CCO (stereo not drawn),-17.6
6,Nc1nnc(SCC(=O)NC2CCCCC2)n1-c1ccccc1,6.78
7,CCOc1ccc(Nc2ncnc(N)n2)cc1,10.3
8,COCC(=O)N1CCCC(C(=O)c2ccc(C(F)(F)F)cc2)C1 (stereo not drawn),-0.113
9,CC(=O)c1ccc(N2CCN(C(=O)c3cn(Cc4ccccc4)nc3-c3cccnc3)CC2)c(F)c1,-50.2
10,NC(=O)C1CCN(CCC(=O)Nc2ccc(F)c(F)c2)CC1,11.1
11,O=[N+]([O-])c1cc(Cl)ccc1N1CCCC1,5.05
12,COC(=O)c1ccc2c(c1)S(=O)(=O)NC(=NCc1ccco1)S2,-23.8
13,Cc1nnc(C)c2c(C)n(C(c3ccccc3)c3ccccc3)c(C)c12,-71.4
14,CC1CCN(C(=O)Cn2c(=O)n(Cc3ccc4c(c3)OCO4)c(=O)c3ccccc32)CC1,-18.5
15,O=C1c2ccccc2C(=O)N1CCc1nc2ccccc2c(=O)n1CCCn1ccnc1,-62.5
16,CCOC(=O)c1cnc2nc(NCc3ccc(OCc4ccccc4)cc3)[nH]n2c1=O,5.06
17,COCCN(CC(=O)Nc1cccc(C)c1C)C(=O)c1cc2ccccc2cc1OC,-26.7
18,Cc1ccc2nc3c(c(C(=O)OC4CCOC4=O)c2c1)CCCC3 (stereo not drawn),-0.191
19,CCc1ccc(CN(C)C(=O)C2CCC(=O)N(Cc3ccccn3)C2)cc1 (stereo not drawn),-1.48
20,Cc1cc(C(=O)NC2CC2)c2ccccc2n1,19.9
21,O=c1c2c(nc3c(-c4ccccc4)c[nH]n13)CCC2,10.9

row,SMILES,"hERG current change (%, negative = inhibition) at 10uM [%]"
1,Cc1ccc(OCC(=O)NCC(=O)Nc2ccc(F)cc2)c([N+](=O)[O-])n1,-40.3
2,CC1Cc2nc(SCC(=O)Nc3nc4ccccc4s3)n(C)c(=O)c2S1 (stereo not drawn),-20.1
3,CCCN1CCC(=O)N([C@H](CSc2ccccc2)CC(C)C)CC1,-66.4
4,O=C(NC(=S)Nc1ccc(CN2CCOCC2)cc1)c1cccc([N+](=O)[O-])c1,10.7
5,O=c1c(Cl)c(Nc2cccc(Cl)c2)cnn1-c1nc2ccccc2s1,-2.51
6,Cc1ccc2c(c1)NC(=O)C(CC(=O)NCCCN1CCCCC1)O2 (stereo not drawn),-0.113
7,COc1ccc(CN2CCNCC2)cc1.Cl,21.6
8,O=C(O)c1cncc(Br)c1,27.3
9,Cc1ccnc(NC(=O)C2CCN(S(=O)(=O)c3ccc4c(c3)CC(C)N4C(=O)C3CCC3)CC2)c1 (stereo not drawn),-0.431
10,C=C(C)CCC1(C)NC(=O)N(c2ccccc2)N1 (stereo not drawn),-4.03
11,CN(C)CCCN(C(=O)COc1ccc(Cl)cc1)c1nc2c(F)cccc2s1.Cl,-67.1
12,O=C(O)CCCNC(=O)/C(=C\c1ccccc1F)NC(=O)c1ccccc1,13.4
13,Cc1cc(Cl)ccc1OCCCC(=O)N1CCCCC1,-14.2
14,CC(NC(=O)CCNS(=O)(=O)c1cccc2nsnc12)c1ccccc1 (stereo not drawn),-8.74
15,COc1ccc(OC)c(NC(=O)Cn2cnc3c(cnn3-c3ccccc3)c2=O)c1,-12.8
16,Cc1nc2ccc(P(=O)(O)O)cc2s1,16.2
17,Cc1cc(OCCCn2ccnc2)cc(C(C)C)c1,-14.4
18,Cc1cccc(C(=O)NCCN2CCOCC2)c1[N+](=O)[O-],4.8
19,Cc1cc(C(=O)Nc2ccccc2)oc1C,7.57
20,CCOC(=O)C1CCN(C(=O)C2CCC(=O)N(CC3CCCCC3)C2)CC1 (stereo not drawn),0.313
21,OCC1(Cc2ccccc2)CCN(C2CCN(c3ccccc3F)CC2)CC1,-68.8

row,SMILES,"hERG current change (%, negative = inhibition) at 10uM [%]"
1,O=C(CN1C(=O)NC2(CCCCCC2)C1=O)NCCc1ccccc1,1.14
2,Cc1cccc(C)c1NC(=O)CNC(=O)C1CCCC1,2.19
3,CCOC(=O)c1cc(C#N)c(N2CCNCC2)nc1C(F)(F)F,-12.3
4,CN(C)CCCNC(=O)c1cc(C(=O)C2CCCCC2)c[nH]1,-3.99
5,CC(C)C(C(=O)NC(C)(C)C)N(CCN1CCOCC1)C(=O)CNS(=O)(=O)c1ccccc1 (stereo not drawn),0.875
6,CC(C)(C)OC(=O)CNC(=O)c1[nH]cnc1C(=O)Nc1ccc(CNC(=O)OC(C)(C)C)cc1,-0.221
7,CC(C)(C)C(=O)Nc1ccc2c(c1)OCCOCCOc1cc(NC(=O)C(C)(C)C)ccc1OCCOCCO2,-65.5
8,Nc1cc(C(=O)N2CCCC2)cc(C(=O)N2CCCC2)c1,11.9
9,COc1ccccc1C(=O)N/N=C/C(C)=C/c1ccccc1,-73.8
10,CCOc1ccccc1C(=O)NCCCCNC(=O)c1ccccc1OCC,-31.4
11,COc1ccc(C(=O)n2nc(-c3ccco3)nc2SC)cc1OC,3.41
12,COc1cc(N2Cc3ccccc3C2)ccc1C=O,-3.61
13,Cn1nc(C(=O)NC2CCCCC2)c2ccccc2c1=O,-15.3
14,CCCN1C2CCCC1CC(NC(=O)c1ccccc1F)C2 (stereo not drawn),-21.7
15,O=C(NC1CCN(Cc2ccccc2)CC1)C1CCN(S(=O)(=O)c2cccc([N+](=O)[O-])c2)CC1,-8.03
16,CCN1/C(=C/C(=O)c2ccco2)Sc2ccccc21,8.09
17,O=C1c2ccccc2CN1CCSC(=S)N1CCOCC1,-8.59
18,Cc1csc(C2=C(O)CN(CCc3ccccc3)C2=N)n1,1.95
19,Br.CCCn1c(=N)n(CC(=O)c2ccc(Cl)c(Cl)c2)c2ccccc21,-51.5
20,CC1=C2[C@@H]3OC(=O)[C@H](C)C3CC[C@@]2(C)C=CC1=O (stereo partly drawn),27.7
21,S=c1[nH]nc(-c2ccc(Cl)cc2)n1/N=C/c1ccco1,14.3

row,SMILES,"hERG current change (%, negative = inhibition) at 10uM [%]"
1,CCCCSCCCNC(=O)c1ccc(CS(=O)(=O)c2ccc(OC)cc2)o1,-59.6
2,COc1ccccc1-c1cnn2c(N3CCOCC3)cc(C)nc12,23.9
3,O=C(NNC(=S)NC(=O)c1ccccc1)c1ccc(O)cc1,24.7
4,CCC(=O)c1ccc(N2CCN(C(=O)c3cc([N+](=O)[O-])ccc3N3CCN(C)CC3)CC2)c(F)c1,-46.4
5,O=C1CC2(CCCC2)C(=O)N1CN1CCN(S(=O)(=O)c2ccc(Cl)c(Cl)c2)CC1,3.53
6,CC(C)CCC(CCN1CCCC1)c1ccc2c(c1)OCO2.O=C(O)C(=O)O (stereo not drawn),-78.1
7,O=C(CCc1nc(-c2ccccc2F)no1)NCCN1CCc2ccccc2C1,-50.4
8,CCN(CC)S(=O)(=O)c1cc(C(=O)Nc2cc(C)on2)c(Cl)cc1Cl,12.3
9,CCn1cc(C(=O)O)c(=O)c2cc(F)c(N3CCN(C(=S)NC(=O)c4ccccc4)CC3)cc21,13.7
10,Brc1ccc(Nc2c3c(nc4ncnn24)CCC3)cc1,-21.4
11,O=C(CNC(=O)c1ccco1)N/N=C/c1cccs1,14.9
12,CCOCCCN(C(=O)c1snc(C(N)=O)c1N)C(C(=O)NC1CCCC1)c1ccc(O)cc1 (stereo not drawn),3.52
13,O=C(COc1cccc(Br)c1)Nc1ccc(N2CCOCC2)cc1N1CCOCC1,-50.6
14,Cc1noc(C)c1CSCC(=O)Nc1nc2ccc(Oc3ccccc3)cc2s1,-13.6
15,COc1cc(COCC(O)CN2CCN(Cc3ccccc3)CC2)cc(OC)c1OC.Cl (stereo not drawn),-39.1
16,COc1ccc(S(=O)(=O)c2ccc(OC)c(OC)c2)cc1OC,-12.2
17,NCC/C=C1/c2ccccc2CSc2ccccc21.O=C(O)/C=C\C(=O)O,-3.76
18,O=C(c1ccc(Cl)cc1)c1ccc(OCC(O)CN2CCOCC2)cc1 (stereo not drawn),-19.7
19,O=C(Cc1cccc2ccccc12)N1CC[C@@]2(O)CCCC[C@H]2C1,12.5
20,OCCC1CN(C/C(Cl)=C/c2ccccc2)CCN1C1CCCC1 (stereo not drawn),-77.4
21,CC(=O)Nc1cc(C(=O)N2CCCC2)ccc1Sc1ccc(C)cc1,-30.5
